A short description of assay [1]: binders of probe aFSTL3 on microarray, primary screen, stem cell growth factor project, biochemical, small-molecule microarray, fluorescence 635/667 (AID 1064).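 Further: measures binding of the biotinylated anti-FSTL3 antibody to printed compounds.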 Particulars: higher = more signal.
Assay [2] in a line: binders from COS7 lysate, DM2A8 probe, primary screen, torsin A project, cell lysate, small-molecule microarray, fluorescence 635/667 (AID 1065). The settings on record: higher = more signal, COS7 lysate expressing mutant human TOR1A.
Assay [3] is described as follows: binders of probe aFGF2 on microarray, primary screen, stem cell growth factor project, biochemical, small-molecule microarray, fluorescence 635/667 (AID 1067).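 Further: measures binding of biotinylated aFGF2 protein to printed compounds on slides; z-score merges feature fluorescence and signal-to-noise across triplicate slides.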 Particulars: higher = more signal.
A short description of assay [4]: binders of probe aFGF10 on microarray, primary screen, stem cell growth factor project, biochemical, small-molecule microarray, fluorescence 635/667 (AID 1071).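 Further: score merges 667 nm spot intensity and signal to noise from triplicate slides.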 The settings on record: higher = more signal.
The target of assay [5] is Neurogenic locus notch homolog protein 2 (Homo sapiens) (UniProt Q04721). Kind of assay: Notch2 binders on small-molecule microarrays, primary screen, biochemical, small-molecule microarray, 635 nm fluorescence, stem cell growth factors (AID 1073). The settings on record: Notch2 binding, higher = more signal.
Neurogenic locus notch homolog protein 2 (Homo sapiens), sequence (Q04721 whole entry, looked up, canonical isoform): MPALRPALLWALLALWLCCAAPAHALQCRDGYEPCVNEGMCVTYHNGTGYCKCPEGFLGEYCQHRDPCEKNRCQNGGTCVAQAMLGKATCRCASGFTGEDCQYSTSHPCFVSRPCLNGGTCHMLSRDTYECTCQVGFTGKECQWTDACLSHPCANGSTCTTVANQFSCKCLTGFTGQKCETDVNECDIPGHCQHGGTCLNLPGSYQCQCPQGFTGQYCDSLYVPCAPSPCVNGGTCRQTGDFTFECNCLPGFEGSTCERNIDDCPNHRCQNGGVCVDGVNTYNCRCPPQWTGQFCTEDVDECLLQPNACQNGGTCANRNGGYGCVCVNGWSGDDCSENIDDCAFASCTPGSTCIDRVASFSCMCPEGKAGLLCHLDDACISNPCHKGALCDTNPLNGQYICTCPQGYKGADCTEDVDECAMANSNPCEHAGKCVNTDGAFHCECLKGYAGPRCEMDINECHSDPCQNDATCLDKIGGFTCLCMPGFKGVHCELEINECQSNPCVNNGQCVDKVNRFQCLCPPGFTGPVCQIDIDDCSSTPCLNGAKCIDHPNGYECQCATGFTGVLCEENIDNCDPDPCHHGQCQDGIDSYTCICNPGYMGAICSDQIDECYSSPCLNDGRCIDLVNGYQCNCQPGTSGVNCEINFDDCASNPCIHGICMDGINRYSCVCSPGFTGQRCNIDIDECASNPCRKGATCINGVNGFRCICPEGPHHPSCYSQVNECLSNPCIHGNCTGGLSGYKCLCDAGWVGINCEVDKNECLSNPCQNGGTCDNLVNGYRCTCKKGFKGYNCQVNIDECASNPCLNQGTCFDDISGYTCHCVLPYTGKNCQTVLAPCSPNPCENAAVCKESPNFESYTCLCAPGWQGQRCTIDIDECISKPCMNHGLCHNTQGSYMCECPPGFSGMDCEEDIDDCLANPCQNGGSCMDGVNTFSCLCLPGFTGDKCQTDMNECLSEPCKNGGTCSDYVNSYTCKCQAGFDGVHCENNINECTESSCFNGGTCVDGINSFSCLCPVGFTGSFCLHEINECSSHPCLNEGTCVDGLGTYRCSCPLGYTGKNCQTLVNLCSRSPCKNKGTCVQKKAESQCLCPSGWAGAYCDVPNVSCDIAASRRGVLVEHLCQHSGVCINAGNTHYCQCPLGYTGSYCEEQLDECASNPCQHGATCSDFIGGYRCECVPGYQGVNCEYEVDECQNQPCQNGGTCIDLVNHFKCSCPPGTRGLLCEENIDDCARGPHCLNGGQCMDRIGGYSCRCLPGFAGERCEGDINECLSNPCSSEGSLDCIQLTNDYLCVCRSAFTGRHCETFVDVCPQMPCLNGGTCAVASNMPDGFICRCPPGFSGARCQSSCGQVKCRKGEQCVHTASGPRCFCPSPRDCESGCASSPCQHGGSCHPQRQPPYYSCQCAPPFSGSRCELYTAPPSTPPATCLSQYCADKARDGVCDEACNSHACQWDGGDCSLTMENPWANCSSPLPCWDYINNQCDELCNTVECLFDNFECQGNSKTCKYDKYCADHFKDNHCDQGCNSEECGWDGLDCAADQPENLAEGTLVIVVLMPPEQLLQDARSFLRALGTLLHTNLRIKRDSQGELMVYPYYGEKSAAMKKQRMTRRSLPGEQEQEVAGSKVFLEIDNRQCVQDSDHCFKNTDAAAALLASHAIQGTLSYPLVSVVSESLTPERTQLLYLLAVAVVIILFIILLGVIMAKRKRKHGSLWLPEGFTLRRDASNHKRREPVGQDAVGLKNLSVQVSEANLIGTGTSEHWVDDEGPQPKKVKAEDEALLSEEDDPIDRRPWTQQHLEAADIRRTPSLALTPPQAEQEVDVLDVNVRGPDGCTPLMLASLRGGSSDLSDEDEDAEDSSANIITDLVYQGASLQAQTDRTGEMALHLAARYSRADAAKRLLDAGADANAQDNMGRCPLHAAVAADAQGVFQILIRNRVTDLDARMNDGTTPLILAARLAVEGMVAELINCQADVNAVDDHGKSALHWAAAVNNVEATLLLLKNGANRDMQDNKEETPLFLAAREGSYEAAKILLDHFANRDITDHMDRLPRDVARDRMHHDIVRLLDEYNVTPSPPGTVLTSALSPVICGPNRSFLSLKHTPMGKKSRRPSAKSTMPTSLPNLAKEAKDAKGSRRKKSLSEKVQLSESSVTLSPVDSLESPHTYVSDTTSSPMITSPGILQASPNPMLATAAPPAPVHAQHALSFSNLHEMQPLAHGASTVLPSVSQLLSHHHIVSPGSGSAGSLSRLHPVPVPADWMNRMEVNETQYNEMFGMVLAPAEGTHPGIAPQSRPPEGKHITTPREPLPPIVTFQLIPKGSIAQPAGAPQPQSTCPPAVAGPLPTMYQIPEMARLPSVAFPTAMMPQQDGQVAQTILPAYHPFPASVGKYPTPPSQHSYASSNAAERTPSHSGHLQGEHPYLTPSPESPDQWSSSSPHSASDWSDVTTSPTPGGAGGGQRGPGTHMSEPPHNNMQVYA
For assay [6], the target named is Pro-neuregulin-1, membrane-bound isoform (Homo sapiens) (UniProt Q02297). Kind of assay: NRG1 binders on small-molecule microarrays, primary screen, psychiatric disease protein project, biochemical, small-molecule microarray, fluorescence 635/667 (AID 1075).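 Further: score combines 667 nm spot fluorescence with signal to noise.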 Particulars: NRG1 binding, 635 nm fluorescence, higher = more signal.
Pro-neuregulin-1, membrane-bound isoform (Homo sapiens), sequence (Q02297 whole entry, looked up, the tested form may be a part, canonical isoform): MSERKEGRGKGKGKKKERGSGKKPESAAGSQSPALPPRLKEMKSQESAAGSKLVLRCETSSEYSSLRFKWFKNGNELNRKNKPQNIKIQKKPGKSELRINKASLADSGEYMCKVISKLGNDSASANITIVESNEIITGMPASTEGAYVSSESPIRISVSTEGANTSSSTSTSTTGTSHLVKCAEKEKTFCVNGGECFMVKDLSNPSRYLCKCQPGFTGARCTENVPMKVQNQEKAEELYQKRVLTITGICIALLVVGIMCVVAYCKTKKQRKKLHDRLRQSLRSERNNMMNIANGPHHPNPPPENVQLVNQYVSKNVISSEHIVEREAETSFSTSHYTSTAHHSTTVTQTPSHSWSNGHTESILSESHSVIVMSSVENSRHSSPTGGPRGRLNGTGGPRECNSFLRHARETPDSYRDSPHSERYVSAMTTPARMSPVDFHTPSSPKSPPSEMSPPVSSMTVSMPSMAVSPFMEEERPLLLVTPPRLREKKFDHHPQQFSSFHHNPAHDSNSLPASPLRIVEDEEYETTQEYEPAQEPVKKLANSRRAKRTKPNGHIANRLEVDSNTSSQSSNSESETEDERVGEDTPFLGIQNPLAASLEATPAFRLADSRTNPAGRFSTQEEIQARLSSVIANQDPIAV
Assay [7] relates to Neuregulin-1 EGF-like domain. The assay can be described thus: binders of neuregulin-1 EGF-like domain, primary screen, biochemical, small-molecule microarray, 635 nm fluorescence (AID 1081).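 Further: binding of the protein to compounds printed on small-molecule microarray slides.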 The settings on record: small-molecule microarray binding, higher = more signal.
The nature of assay [8]: FRG1 promoter luciferase signal modulators, primary screen, FRG1 inhibition for FSHD, cell-based, C2C12 myotubes, firefly/Renilla luciferase, luminescence (AID 1084). The settings on record: higher = more signal, called active from +8 up or from −8 down.
Assay [9] is described as follows: binders of probe aFST on microarray, primary screen, stem cell growth factor project, biochemical, small-molecule microarray, fluorescence 635/667 (AID 1086).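 Further: score merges 667 nm fluorescence with signal-to-noise of each printed compound spot.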 The settings on record: higher = more signal.
Assay [10] can be described thus: binders of probe aHhip on microarray, primary screen, stem cell growth factor project, biochemical, small-molecule microarray, fluorescence 635/667 (AID 1087).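 Further: score merges spot fluorescence at 667nm with spot signal to noise ratio.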 Particulars: higher = more signal.
For assay [11], the system named is PRMT1 (protein arginine N-methyltransferase 1). The assay can be described thus: PRMT1 binders on small-molecule microarrays, primary screen, biochemical, small-molecule microarray, 635 nm fluorescence (AID 1088).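 Further: binding of Prmt1 protein to compounds spotted on small-molecule microarray slides.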 Particulars: small-molecule microarray binding, higher = more signal.
Assay [12] is described as follows: yeast growth modulation, basal conditions, primary screen, YJM789 clinical isolate, OD600, 24 h (AID 1089).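 Further: growth of clinical yeast isolate S. cerevisiae YJM 789 seeded 1000 cells per well; test concentration not given here.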 Particulars: S. cerevisiae YJM789 growth, higher = more signal, called active from +8 up or from −8 down.
A short description of assay [13]: fission yeast growth modulation, primary screen, strain 972, OD600, 24 h, no modulator (AID 1090).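 Further: basal condition with compound alone and no growth modifier present; test concentration not given here.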 The settings on record: S. pombe 972 growth, higher = more signal, called active from +8 up or from −8 down.
The nature of assay [14]: S. cerevisiae growth modulation with rapamycin, primary screen, strain BY4716, OD600, 96 h (AID 1091). Further: test concentration not given here. The settings on record: higher = more signal, called active from +8 up or from −8 down.
The target of assay [15] is Torsin-1A-interacting protein 2 (Homo sapiens) (UniProt Q8NFQ8). Kind of assay: LULL1 binders on small-molecule microarray, primary screen, cell lysate, human LULL1 lysate, 635/667 nm fluorescence (AID 1092).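 Further: probe is lysate of COS7 cells overexpressing human LULL1; score merges per-feature 667 nm fluorescence with signal-to-noise.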 The settings on record: hLULL1 lysate binding, 635 nm fluorescence, higher = more signal.
Torsin-1A-interacting protein 2 (Homo sapiens), sequence (Q8NFQ8 whole entry, looked up): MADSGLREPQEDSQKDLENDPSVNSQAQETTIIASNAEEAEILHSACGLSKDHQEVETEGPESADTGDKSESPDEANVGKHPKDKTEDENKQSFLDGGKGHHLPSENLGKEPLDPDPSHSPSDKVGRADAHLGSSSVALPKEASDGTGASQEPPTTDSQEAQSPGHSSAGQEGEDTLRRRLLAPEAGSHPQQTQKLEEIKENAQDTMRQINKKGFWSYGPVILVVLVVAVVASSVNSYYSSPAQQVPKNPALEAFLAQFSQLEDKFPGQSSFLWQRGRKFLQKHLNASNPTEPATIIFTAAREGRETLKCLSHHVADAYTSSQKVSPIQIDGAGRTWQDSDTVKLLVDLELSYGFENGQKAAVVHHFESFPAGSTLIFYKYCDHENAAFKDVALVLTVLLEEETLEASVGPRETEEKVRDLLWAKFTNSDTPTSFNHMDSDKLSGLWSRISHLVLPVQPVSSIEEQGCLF
Assay [16] can be described thus: E. coli growth modulation, two-sided OD650, primary screen, E. coli filamentation project, strain DRC41, 24 h (AID 1093).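 Further: MC1000 strain lacking acrAB efflux and sulA so SOS filamentation is blocked; test concentration not given here.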 The settings on record: OD650, 24 h, higher = more signal, called active from +8 up or from −8 down.
A short description of assay [17]: small-molecule microarray binders of probe aLefty2, primary screen, biochemical, biotinylated probe, 635/667 nm fluorescence (AID 1094).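 Further: score merges spot fluorescence near 667 nm with spot signal-to-noise ratio.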 Particulars: higher = more signal.
For assay [18], the system named is Noggin (protein binding on small-molecule microarray). The assay can be described thus: Noggin binders on small-molecule microarray, primary screen, biochemical, 635/667 nm fluorescence (AID 1095).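 Further: score merges 667 nm feature fluorescence with signal to noise over triplicate slides.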 Particulars: 635 nm fluorescence, higher = more signal.
For assay [19], the target named is Neurogenic locus notch homolog protein 3 (Homo sapiens) (UniProt Q9UM47). Kind of assay: NOTCH3 binders on small-molecule microarray, primary screen, biochemical, 635/667 nm fluorescence (AID 1096). Particulars: NOTCH3 binding, 635 nm fluorescence, higher = more signal.
Assay [20] can be described thus: small-molecule microarray binders of probe aEGFR, primary screen, biochemical, biotinylated probe, 635/667 nm fluorescence (AID 1097).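 Further: probe is a biotinylated anti-EGFR antibody binding compounds printed on slides; score combines fluorescence near 667 nm and signal to noise of each spot.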 The settings on record: higher = more signal.

The values that follow come from PubChem BioAssay.

Active and inactive are the calls of the source.

Regarding `NCCCCCCNC(=O)[C@H]1C[C@H]2C(=O)N3CCC[C@H]3C(=O)N2[C@H]1c1ccc(O)cc1`, the composite z-score is 0.185 in assay [1]; 0.533 in [2]; -0.029 in [3]; 0.176 in [4]; -0.45 in [5]; 1.23 in [6]. Besides, the composite z-score in assay [7] is 1.22; in [9] it was 0.0744; in assay [10] it was -0.184; in assay [11], 1.29; in assay [15], 0.991; in [17] it was -0.179. In addition, the values for the composite z-score in assay [18], in assay [19] and in assay [20] were 1.41, 0.419 and 0.0053, respectively. Moreover, the z-score was -0.415 (inactive) in assay [8]; -0.777 (inactive) in [12]; -1.25 (inactive) in assay [13]; -0.28 (inactive) in assay [14]; 0.181 (inactive) in assay [16].

Turning to `CN1C(=O)C2C=CC(C(O)COCc3ccccc3)N(Nc3ccccc3)C2C1=O` (stereo not given), the composite z-score in assay [1] is -0.121; in assay [2] it was 0.165; in [3], 0.308; in [4] it was 0.389; in assay [5], 1.33; in assay [6] it was 0.374. For the same compound, the composite z-score in assay [7] was 1; in assay [9], 0.486; in [10], -0.166; in assay [11], 0.691; in [15], 3.54; in assay [17] it was 0.147. Moreover, the figures for the composite z-score in [18], in assay [19] and in assay [20] were 0.28, 0.896 and -0.0232, respectively. The z-score is 0.146 (inactive) in [8]; 0.12 (inactive) in assay [12]; 1.15 (inactive) in assay [13]; -0.116 (inactive) in [14]; -0.309 (inactive) in assay [16].

`O=C1C2C=CC(C(O)c3ccccn3)N(Nc3ccccc3)C2C(=O)N1c1ccccc1` (stereo not given): the composite z-score is -0.205 in assay [1]; -1.39 in assay [2]; -0.105 in assay [3]; 0.356 in assay [4]; 0.177 in assay [5]; 1.65 in assay [6]. The composite z-score in assay [7] is 1.03; in assay [9], 0.338; in assay [10], -0.0003; in [11], 0.207; in [15], 2.24; in [17], -0.0991. The figures for the composite z-score in [18], in assay [19] and in [20] were -0.292, -0.254 and -0.108, respectively. In addition, the z-score in [8] was 1.29 (inactive); in [12], 0.756 (inactive); in assay [13], 1.41 (inactive); in assay [14], 0.391 (inactive); in assay [16], -0.917 (inactive).

Take `COc1cccc(C)c1NC(=O)O[C@H]1[C@H](OC(=O)Nc2ccccc2)[C@H](OC(=O)Nc2ccccc2)[C@@H](OC)O[C@@H]1CO`: the composite z-score in [1] is -0.306; in assay [2], 0.559; in [3] it was -0.0216; in [4], 0.401; in assay [5], 1.16; in [6], 1.64. Moreover, the composite z-score in assay [7] was 1.22; in assay [9] it was 0.319; in assay [10] it was -0.0994; in assay [11], 1.55; in assay [15], 3.35; in [17], 0.0682. Further, the composite z-score is 0.203 in assay [18], 0.93 in [19] and -0.125 in [20]. Besides, the z-score in assay [8] was 1.59 (inactive); in assay [12], 0.547 (inactive); in [13] it was 1.03 (inactive); in [14], 3.23 (inactive); in assay [16], -0.721 (inactive).

In the case of `CCCCC(O)C1C=CC2C(=O)N(Cc3ccccc3)C(=O)C2N1n1cnnc1` (stereo not given), the composite z-score was -0.246 in assay [1]; 0.095 in assay [2]; 0.0311 in assay [3]; 0.22 in assay [4]; 0.225 in assay [5]; 1.1 in [6]. Besides, the composite z-score in assay [7] was 1.08; in assay [9], 0.437; in assay [10] it was 0.312; in assay [11], 0.623; in [15] it was 2.57; in [17], -0.103. The composite z-score was found to be 0.159 in assay [18], 0.62 in assay [19] and 0.035 in assay [20]. Moreover, the z-score in assay [8] is 0.2 (inactive); in [12], -0.28 (inactive); in [13], 0.653 (inactive); in assay [14] it was -0.335 (inactive); in assay [16], -0.981 (inactive).
